# Results filed as inconclusive are left out. A structure can be active in one record and inactive in another. The source made the active and inactive calls. How the source made its calls: active means hit-call score of the fitted dose curve at least 0.9, where 1 is the maximum; inconclusive means response in the unintended direction; inactive means score below 0.9.
# Tests used:
# [1] = ATG_XTT_Cytotoxicity: Cytotoxicity Assessment in the Attagene TRANS-FACTORIAL HepG2 Assay (AID 2283584);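 on AC50: cells exposed to compound for 24 h before reading; active means loss of viability signal versus DMSO baseline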
# How it was run: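 HepG2 human liver cells, transiently transfected with multiple GAL4-UAS reporter units, were dosed and read at 24 h by XTT as cell number. Loss of signal was fitted relative to DMSO negative control baseline.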
# [2] = TOX21_p53_BLA_p2_viability: Viability Assessment in the Tox21 HCT-116 p53 Agonism Beta-lactamase Assay, Phase 2 (AID 2283591);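 further: compound exposure lasted 16 h at 37 °C; actives lower the ATP signal meaning cytotoxicity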
# How it was run: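 Cytotoxicity readout: CellTiter-Glo ATP luminescence, 30 min at room temperature, after the beta-lactamase read. Cells were HCT116 exposed 16 h at 37C to compounds pin-transferred at 217-fold dilution from DMSO stocks.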
# [3] = target: Cellular tumor antigen p53 (Homo sapiens) (UniProt P04637); experiment: TOX21_p53_BLA_p2_ratio: Tox21 HCT-116 p53 Agonism Beta-lactamase Assay, Ratio, Phase 2 (AID 2283592)
# How it was run: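 Ratio endpoint: beta-lactamase cleavage of CCF4-AM, blue (460 nm) over green (530 nm). HCT116 reporter line; 16 h treatment, 37C; substrate 2 h RT.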
# [4] = TOX21_p53_BLA_p3_viability: Viability Assessment in the Tox21 HCT-116 p53 Agonism Beta-lactamase Assay, Phase 3 (AID 2283593);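 further: cells exposed to compound for 16 h before reading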
# How it was run: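 Cellular ATP was quantified by CellTiter-Glo luminescence, read after 30 min at room temperature. Beforehand, HCT116 cells (4000/well) received compound 5 h post-seeding, 217-fold diluted from DMSO, then incubated 16 h at 37C.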
# Cellular tumor antigen p53 (Homo sapiens), sequence (P04637 whole entry, looked up): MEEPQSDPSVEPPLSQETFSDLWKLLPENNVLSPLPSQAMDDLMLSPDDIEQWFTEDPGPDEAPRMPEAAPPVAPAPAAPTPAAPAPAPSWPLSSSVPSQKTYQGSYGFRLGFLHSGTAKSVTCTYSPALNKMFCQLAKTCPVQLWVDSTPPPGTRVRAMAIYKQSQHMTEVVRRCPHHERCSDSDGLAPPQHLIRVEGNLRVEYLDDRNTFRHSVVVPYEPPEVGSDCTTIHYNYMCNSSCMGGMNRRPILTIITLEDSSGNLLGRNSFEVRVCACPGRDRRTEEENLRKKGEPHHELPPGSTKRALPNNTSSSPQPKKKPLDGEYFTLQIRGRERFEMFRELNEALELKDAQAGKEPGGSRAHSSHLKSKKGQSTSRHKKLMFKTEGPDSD
smiles,measurement,setting,value
O=C1OC[C@H](Cc2cccc(O)c2)[C@H]1Cc1cccc(O)c1,outcome,[1],inactive
same,outcome,[2],inactive
CCCCCC(C)=O,outcome,[1],inactive
C=C(C)CNCC,outcome,[1],inactive
same,outcome,[2],inactive
C[Si]1(C)O[Si](C)(C)O[Si](C)(C)O1,outcome,[1],inactive
same,outcome,[2],inactive
Oc1ccc2cc(SSc3ccc4cc(O)ccc4c3)ccc2c1,outcome,[1],inactive
N[C@@H](Cc1cc(I)c(Oc2cc(I)c(O)c(I)c2)c(I)c1)C(=O)O,outcome,[1],inactive
same,outcome,[2],inactive
COC(=O)c1ccc(C)cc1C1=NC(C)(C(C)C)C(=O)N1 (configuration not stated) (tested in a mixture with another compound),outcome,[1],inactive
same,outcome,[2],inactive
OC[C@H]1O[C@@H]2O[C@H]3[C@H](O)[C@@H](O)[C@@H](O[C@H]4[C@H](O)[C@@H](O)[C@@H](O[C@H]5[C@H](O)[C@@H](O)[C@@H](O[C@H]6[C@H](O)[C@@H](O)[C@@H](O[C@H]7[C@H](O)[C@@H](O)[C@@H](O[C@H]8[C@H](O)[C@@H](O)[C@@H](O[C@H]9[C@H](O)[C@@H](O)[C@@H](O[C@H]1[C@H](O)[C@H]2O)O[C@@H]9CO)O[C@@H]8CO)O[C@@H]7CO)O[C@@H]6CO)O[C@@H]5CO)O[C@@H]4CO)O[C@@H]3CO,outcome,[1],inactive
O=C(CS)OCCOC(=O)CS,outcome,[1],inactive
same,outcome,[2],inactive
CCc1cc(Cc2cc(CC)cc(C(C)(C)C)c2O)c(O)c(C(C)(C)C)c1,outcome,[1],inactive
same,AC50,[2],4.87 µM (active)
COc1cc(C(C)C)ccc1C,outcome,[1],inactive
CCCCSCCCC,outcome,[1],inactive
same,outcome,[2],inactive
same,outcome,[3],inactive
CCCCCc1ccco1,outcome,[1],inactive
same,outcome,[2],inactive
same,outcome,[3],inactive
same,AC50,[4],58 µM (active)
CC(=O)c1c(C)c([N+](=O)[O-])c(C(C)(C)C)c([N+](=O)[O-])c1C,outcome,[1],inactive
same,outcome,[2],inactive
same,outcome,[3],inactive
Cc1cccc(Nc2ccccc2)c1,outcome,[1],inactive
same,outcome,[2],inactive
same,outcome,[3],inactive
CC(C)NCC(O)COc1ccc(CC(N)=O)cc1 (configuration not stated),outcome,[1],inactive
same,outcome,[2],inactive
same,outcome,[3],inactive
Cc1ncc([N+](=O)[O-])n1CCO,outcome,[1],inactive
same,outcome,[2],inactive
same,outcome,[3],inactive
CCOCCOCCOCC,outcome,[1],inactive
same,outcome,[2],inactive
same,outcome,[3],inactive
CC1CC(O)CC(C)(C)C1 (configuration not stated),outcome,[1],inactive
same,outcome,[2],inactive
same,outcome,[3],inactive
COc1ccccc1[N+](=O)[O-],outcome,[1],inactive
same,outcome,[2],inactive
same,outcome,[3],inactive
same,outcome,[4],inactive
O=C1OC(=O)c2c(Cl)c(Cl)c(Cl)c(Cl)c21,outcome,[1],inactive
same,outcome,[2],inactive
same,outcome,[3],inactive
CCCCCCCC(=O)OCC(O)CO (configuration not stated),outcome,[1],inactive
same,outcome,[2],inactive
same,outcome,[3],inactive
CCCCCCCCCCCC(=O)OC[C@@H](O)[C@H]1OC[C@H](O)[C@H]1O,outcome,[1],inactive
same,outcome,[2],inactive
same,outcome,[3],inactive
same,outcome,[4],inactive
CC1(C)O[C@@H]2C[C@H]3[C@@H]4CCC5=CC(=O)C=C[C@]5(C)[C@@]4(F)[C@@H](O)C[C@]3(C)[C@]2(C(=O)CO)O1,outcome,[1],inactive
same,outcome,[2],inactive
same,outcome,[3],inactive
C=C(C)C(=O)OCCOCCOCCOC(=O)C(=C)C,outcome,[1],inactive
same,outcome,[2],inactive
same,outcome,[3],inactive
CCCCCC(=O)CC,outcome,[1],inactive
same,outcome,[2],inactive
same,outcome,[3],inactive
same,outcome,[4],inactive
CCCCN(CCCC)C(=O)N(CCCC)CCCC,outcome,[1],inactive
same,outcome,[2],inactive
same,outcome,[3],inactive
same,outcome,[4],inactive
CC(=O)c1ccccn1,outcome,[1],inactive
same,outcome,[2],inactive
same,outcome,[3],inactive
C=CCCC(=O)/C=C/C1C(C)=CCCC1(C)C (configuration not stated),outcome,[1],inactive
same,outcome,[2],inactive
same,outcome,[3],inactive
CCCCCCCCCCCCCCN(CCO)CCO,AC50,[1],28.3 µM (active)
same,outcome,[2],inactive
same,outcome,[3],inactive
NCCNc1cccc2ccccc12,outcome,[1],inactive
same,outcome,[2],inactive
same,outcome,[3],inactive
CC(=O)Nc1ccc(C(=O)CCl)cc1,outcome,[1],inactive
same,outcome,[2],inactive
same,AC50,[3],76.7 µM (active)
same,outcome,[3],inactive
same,outcome,[4],inactive
CCO/C=C1\N=C(c2ccccc2)OC1=O,outcome,[1],inactive
same,outcome,[2],inactive
same,outcome,[3],inactive
same,outcome,[4],inactive
CCCCC(CC)C(=O)OC(C)C (configuration not stated),outcome,[1],inactive
same,outcome,[2],inactive
same,outcome,[3],inactive
[O-]n1ccccc1=S.[O-]n1ccccc1=S.[Zn+2],AC50,[1],2.87 µM (active)
same,AC50,[2],14.3 µM (active) [middle of 4 runs]
same,AC50,[3],33.8 µM (active) [middle of 4 runs]
same,AC50,[4],20.3 µM (active) [middle of 4 runs]
COCCOC(=O)c1ccccc1C(=O)OCCOC,outcome,[1],inactive
same,outcome,[2],inactive
same,outcome,[3],inactive
CC(C)CCOC(=O)c1ccccc1,outcome,[1],inactive
same,outcome,[2],inactive
same,outcome,[3],inactive
Cc1c(OCC(F)(F)F)ccnc1CS(=O)c1nc2ccccc2[nH]1 (configuration not stated),outcome,[1],inactive
same,outcome,[2],inactive
same,outcome,[3],inactive
same,outcome,[4],inactive
O=C(O)c1ccc(O)cc1,outcome,[1],inactive
same,outcome,[2],inactive
same,outcome,[3],inactive
same,outcome,[4],inactive
CC(C)C(OC(=O)c1ccccc1)C(C)(C)COC(=O)c1ccccc1 (configuration not stated),outcome,[1],inactive
same,outcome,[2],inactive
same,outcome,[3],inactive
same,outcome,[4],inactive

# From PubChem BioAssay (EPA / NIEHS)
